KCNH2 3.1 block: KCNH2 3.1 (human) potassium channel inhibition. U2OS KCNH2 3.1, thallium flux FluxOr; active compounds read low. activity change, % (tested at about 1.8 µM). 340,000 tested, 0.95% active. AID 720553;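 active = maximum activity change below -70%; inconclusive = maximum activity change from -70% to -50%; inactive = maximum activity change above -50%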;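 note: thallium influx rate constant from kinetic fluorescence after stimulation buffer; % is set by controls: 0 for no effect and ±100 for the full control effect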
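Kinetic fluorescence (2 min after stimulation buffer) measures Tl+ influx through KCNH2 3.1 expressed by viral transduction in U2OS cells; the rate constant is normalized against DMSO controls serving as positive and negative references.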
12-LOX inh: inhibitors of human 12S-lipoxygenase ALOX12. P18054. purified 12hLO, xylenol orange hydroperoxide absorbance. Potency, µM (doses to about 108 µM), for the others: at the top dose activity change, negative = inhibition, actives largely listed as inhibitors. 580,000 tested, 1.1% active. AID 1671190; active = well fitted inhibition curve with a large enough effect; inconclusive = small, poorly fitted or top-dose-only effect, or another doubt; inactive = no such curve, though single readings can be large or run the other way; note: potency is the fitted concentration of half-maximal effect; % is set by controls: 0 for no effect and ±100 for the full control effect
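Hydroperoxide product was detected by ferrous iron/xylenol orange as the 573 to 405 nm absorbance ratio. Arachidonic acid at 40 uM (final) was turned over for 30 min at room temperature by 150 nM human 12hLO, pH 7.0 Hepes buffer, after 15 min compound preincubation.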
LDHA inh: blocks human lactate dehydrogenase A | purified LDHA, NADH/diaphorase-resazurin fluorescence; active compounds read low | activity change, % (values are at about 110 or 230 µM) | AID 1347041 | P00338 | 480,000 tested, 0.15% active; in the data active = activity change below about -30%; inconclusive = mostly about -25% to -30%;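 note: plate controls were DMSO wells for no effect and wells without enzyme for full effect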
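LDH5 2 nM; NADH 0.06 mM, pyruvate 0.2 mM; 200 mM Tris pH 7.4, EDTA, Tween-20; 5 min RT. Detection: diaphorase 0.133 mg/mL + resazurin 37 µM, fluorescence ex540/em590 at 0 and 20 min; normalized to enzyme-free and DMSO wells.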
ClpP mod: qHTS Assay for Activators of ClpP; 340,000 tested, 1.9% active; purified B. subtilis ClpP, FRET peptide cleavage, 20 min; Potency, µM (top dose mostly 57.5 µM), for inactives: at the top dose activity change, negative = active; AID 651965, 2013; active = well fitted falling curve with a large enough effect; inconclusive = small, poorly fitted or top-dose-only effect; inactive = no such curve, though single readings can be large or run the other way; note: potency is the fitted concentration of half-maximal effect; the source files actives as falling curves though it sought activators and does not explain the sign; nearly all actives have a fitted effect of over 65% in size
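Purified B. subtilis ClpP, 10 microg/mL final in Tris/HCl pH8 with KCl, BSA, glycerol and Tween-20, cleaved an Abz/nitrotyrosine-quenched decapeptide. Fluorescence (ex 320, em 430) was read at 0 and 20 min at room temperature. Delta was normalized to 5.8 microM ADEP and DMSO/no-enzyme controls.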
hERG WT inh: inhibitors of human wildtype KCNH2 potassium channel; Q12809; U2OS, BacMam KCNH2, thallium flux FluxOr; active compounds read low; activity change, % at 1.84 µM; 340,000 tested, 0.37% active;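 active = maximum activity change below -70%; inconclusive = maximum activity change between -70% and -50%; inactive = maximum activity change above -50%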; note: % is set by controls: 0 for no effect and ±100 for the full control effect
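U2OS cells transduced with wild-type KCNH2 virus are loaded with FluxOr dye for 45 min, and thallium flux is measured in kinetic reads before and after stimulation buffer. Rate constants are normalized to DMSO controls.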
Chronic BCR inh: blocks chronic active B-cell receptor signaling; ABC-DLBCL IkBa-CBG/CBR reporter, luminescence ratio, 4 h; Potency, µM (series often up to 46.1 µM), inactives show top-dose activity change, negative = inhibition, actives largely listed as inhibitors; 340,000 tested, 0.05% active; active = well fitted inhibition curve with a large enough effect in the signal ratio, with a control signal flat, not every such curve was filed as active; inconclusive = small, poorly fitted or top-dose-only effect, or effect the other way, or a change in a side signal; the % refers to the signal ratio;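 note: potency is the fitted concentration of half-maximal effect; plate controls were basal doxycycline-induced cells for no effect and cells given 10 µM MG132 for full effect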
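Concentration-response series (up to 46 uM) were applied to TMD8 dual-reporter cells for 4 h at 37C with doxycycline. Green/red ratio, after filter-overlap correction, defined %Activity; red signal alone was normalised to basal cells and zero luminescence.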
The depositor's hits bear a star; [ ] = another dose, or the depositor's remark. The list is not random: actives were taken first. Their share in the collection is about 3%.

For NC(=O)c1ccc(OCC2CCCO2)cc1 (centres undefined) the results were KCNH2 3.1 block 8, 12-LOX inh -6%, LDHA inh -8, hERG WT inh 3 and Chronic BCR inh 6%.
For Clc1ccccc1OCCCCN1CCCCC1 the results were KCNH2 3.1 block -1, 12-LOX inh inconclusive, LDHA inh -15, ClpP mod -3%, hERG WT inh 14 and Chronic BCR inh 3%.
Screening Cc1ccc(NC(=O)N/C=C/c2ccco2)c(C)c1 returned KCNH2 3.1 block 21, 12-LOX inh inconclusive, LDHA inh -2, ClpP mod -5%, hERG WT inh -2 and Chronic BCR inh 5%.
Screening CCC(Cc1ccccc1)NC(=O)Cn1ncc2ccsc2c1=O (centres undefined) returned KCNH2 3.1 block -110*, 12-LOX inh 1%, LDHA inh -7, ClpP mod -2%, hERG WT inh 7 and Chronic BCR inh 1%.
`CCOc1ccccc1-c1cc(-c2ccccc2)nc2c1c(=O)n(C)c(=O)n2C` gave KCNH2 3.1 block 4, 12-LOX inh -18%, LDHA inh -4, ClpP mod 32µM*, hERG WT inh 2 and Chronic BCR inh 5%.
Screening COc1ccc(N2CCN(C(=O)c3ccc(Cn4c(=S)[nH]c5ccc(N6CCOCC6)cc5c4=O)cc3)CC2)cc1 returned KCNH2 3.1 block 5, 12-LOX inh -2%, LDHA inh -4, hERG WT inh -2 and Chronic BCR inh inconclusive.
Cc1c(C(=O)NCc2cccs2)oc2ccccc12 was read as KCNH2 3.1 block -79*, 12-LOX inh 20%, LDHA inh 7, ClpP mod 1%, hERG WT inh -2 and Chronic BCR inh -9%.
CCOc1cccc(C(=O)NC(=S)Nc2ccccc2)c1 was read as KCNH2 3.1 block 1, 12-LOX inh 14µM*, LDHA inh 1, ClpP mod 4%, hERG WT inh 2 and Chronic BCR inh inconclusive.
For CC(O)(c1cccc(F)c1)c1nc(-c2csc3ccccc23)cs1 (centres undefined) the results were 12-LOX inh inconclusive, LDHA inh -5 and ClpP mod -1%.
C=CCOc1ccccc1CNCCCN1CCOCC1 was read as KCNH2 3.1 block 5, 12-LOX inh inconclusive, LDHA inh -10, ClpP mod -3%, hERG WT inh 6 and Chronic BCR inh 1%.
CCOC(=O)C1CCN(C(=O)c2ccc3c(=O)n4nc(Nc5ccccc5)sc4nc3c2)CC1 was read as KCNH2 3.1 block -79*, 12-LOX inh inconclusive, LDHA inh -3, ClpP mod -10%, hERG WT inh -3 and Chronic BCR inh inconclusive.
CC(=O)C(C(C)=O)C(NC(=O)c1ccc(C)cc1)(C(F)(F)F)C(F)(F)F was read as 12-LOX inh 45% and LDHA inh 5.
Screening CC(C)CNC(=O)COC(=O)c1cc(-c2ccco2)nc2ccccc12 returned 12-LOX inh inconclusive and LDHA inh 6.
COc1cccc(CNC(=O)CCC2CCCN(C(=O)CCn3cncn3)C2)c1 (centres undefined) was read as KCNH2 3.1 block -94*, 12-LOX inh 29%, LDHA inh -7, hERG WT inh 3 and Chronic BCR inh 8%.
`Cc1ccc(-c2cc(C(=O)Nc3ccccc3C(N)=O)c3ccccc3n2)o1` gave KCNH2 3.1 block -7, 12-LOX inh 6.3µM*, LDHA inh -6 and hERG WT inh 1.
CCOc1cc(N2CCOCC2)c(OCC)cc1NC(=O)[C@H](C)N1C(=O)C2CC=CCC2C1=O (some centres undefined) was read as KCNH2 3.1 block -2, 12-LOX inh 0%, LDHA inh 5, hERG WT inh 35 and Chronic BCR inh 0%.
For CCOC(=O)c1oc2ccc3c(c2c1C)C(=O)CC1(CCN(C(=O)OCC)CC1)O3 the results were KCNH2 3.1 block -12, 12-LOX inh 2%, LDHA inh 3, ClpP mod -5%, hERG WT inh -12 and Chronic BCR inh 12%.
For O=C(CCC(=O)c1ccc2c(c1)OCCO2)NC1CCCCC1 the results were 12-LOX inh 9% and LDHA inh 7.
For Cc1cc([N+](=O)[O-])nn1CC(=O)Nc1sc2c(c1C(N)=O)CCCC2 the results were KCNH2 3.1 block 7, 12-LOX inh -29%, LDHA inh 4, hERG WT inh 0 and Chronic BCR inh -3%.
`O=C1/C(=C/c2ccco2)SC(=S)N1c1cccnc1` gave KCNH2 3.1 block 6, 12-LOX inh 40µM*, LDHA inh 13, hERG WT inh -7 and Chronic BCR inh 0%.
COc1cccc(CC(NC(C)=O)C(=O)NC2CCN(c3nc(C)cc(C)c3C#N)CC2)c1OC (centres undefined) was read as KCNH2 3.1 block -14, 12-LOX inh 4%, LDHA inh 2, ClpP mod 28µM*, hERG WT inh 0 and Chronic BCR inh -26%.
For Nc1nccnc1C(=O)Nc1ccccn1 the results were 12-LOX inh inconclusive and LDHA inh 13.
For CCc1ccc(NC(=O)CSc2nnc(-c3cccs3)n2-n2cccc2)cc1 the results were 12-LOX inh -1% and LDHA inh 2.
Screening CCN1/C(=C/c2ccc3cc(C)ccc3[n+]2C)Sc2ccc3sccc3c21 returned KCNH2 3.1 block 7, 12-LOX inh 45µM*, LDHA inh -8, ClpP mod -1% and Chronic BCR inh inconclusive.
Fc1cccc(-c2cc3nc(-c4ccccc4)cc(N4CCC5(CC4)OCCO5)n3n2)c1 was read as KCNH2 3.1 block 14, 12-LOX inh 0%, LDHA inh 2, ClpP mod inconclusive, hERG WT inh 1 and Chronic BCR inh 0%.
`Cc1cc(=O)oc2cc(OCC(=O)NC(=O)NC3CCCC3)ccc12` gave 12-LOX inh inconclusive and LDHA inh 5.
For CCCCc1c(C)nc2cc(-c3ccco3)[nH]n2c1=O the results were KCNH2 3.1 block -8, 12-LOX inh inconclusive, LDHA inh -3, ClpP mod -2%, hERG WT inh 5 and Chronic BCR inh inconclusive.
Cc1cc2nc3n(c(=O)c2n1CC(=O)Nc1ccc(Cl)cc1F)CCCC3 was read as 12-LOX inh 22µM*.
For Clc1ccccc1OCCCCN1CCNCC1 the results were KCNH2 3.1 block -10, 12-LOX inh inconclusive, LDHA inh -41*, ClpP mod 1%, hERG WT inh -8 and Chronic BCR inh 0%.
Screening CCc1ccc(CC)c(C(=O)Cn2cnc3c2c(=O)n(C)c(=O)n3C)c1 returned 12-LOX inh -10% and LDHA inh 6.
For Oc1ccc(CCc2n[nH]c(=S)n2-c2ccc(F)cc2)cc1 the results were KCNH2 3.1 block 13, 12-LOX inh 25µM*, LDHA inh -5, ClpP mod -1%, hERG WT inh 0 and Chronic BCR inh -3%.
Screening Cc1cc(C)c2sc(N(CCCN(C)C)C(=O)c3ccc(Br)s3)nc2c1 returned KCNH2 3.1 block -82*, 12-LOX inh inconclusive, LDHA inh 3, ClpP mod -15%, hERG WT inh -23 and Chronic BCR inh 4%.
CS(=O)(=O)N1CCN(c2ccccc2NC(=O)c2cc(Br)ccc2Cl)CC1 was read as KCNH2 3.1 block -1, 12-LOX inh -3%, LDHA inh -14, hERG WT inh 31 and Chronic BCR inh 2%.
For Cc1ccccc1Nc1nc(N)nc(COc2ccccc2C(=O)NCc2ccccc2)n1 the results were 12-LOX inh -4% and LDHA inh 2.
CN1C[C@@H]2C(c3ccccc3)C3(c4ccccc4)CC2(C3)[C@H]1c1ccccc1 (some centres undefined) was read as KCNH2 3.1 block -43, 12-LOX inh 15%, LDHA inh -2, ClpP mod -2%, hERG WT inh 6 and Chronic BCR inh 4%.
c1ccc2c(c1)OCCOCCOCCOCCO2 was read as 12-LOX inh -4% and LDHA inh 2.
Brc1cccc[n+]1CCCC[n+]1ccccc1Br was read as LDHA inh -62* and ClpP mod inconclusive.
Screening COc1ccc(NC(=O)c2ccc3c(c2)c(C)c(C)n3Cc2ccc(F)cc2)c(OC)c1 returned 12-LOX inh -21%, LDHA inh 5 and ClpP mod 22µM*.
`Cc1ccc(N(Cc2ccco2)C(=O)Cn2cnc3ccc(F)cc3c2=O)cc1` gave 12-LOX inh inconclusive and LDHA inh -5.

Assay outcomes from PubChem.
